PubChem BioAssay (NCI)
About 83,000 compounds went through this panel and 20% of them were active in at least one assay; those are over-represented in the sample as a whole.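 Values shown are percent growth following 48 h exposure of cells in 96-well plates to a single concentration of compound; below 10 was considered active.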 Active and inactive are the calls of the source.

Tests used:
Test in all cases: NCI-60 one-dose screen, 48 h (100 = growth as untreated, 0 = no growth, -100 = all killed)
Details in all cases: 10 µM unless noted
HT29 colon = test system: HT29 colon
SNB-75 CNS = test system: SNB-75 CNS
SNB-19 CNS = test system: SNB-19 CNS
U251 CNS = test system: U251 CNS
PC-3 prostate = test system: PC-3 prostate
UACC-62 melanoma = test system: UACC-62 melanoma
SK-MEL-28 melanoma = test system: SK-MEL-28 melanoma
LOX IMVI melanoma = test system: LOX IMVI melanoma
SK-MEL-2 melanoma = test system: SK-MEL-2 melanoma
SK-MEL-5 melanoma = test system: SK-MEL-5 melanoma

C/C(=C\CCc1ccsc1)CC/C=C(\C)CCCN1CCN(CCO)CC1
growth (HT29 colon): -34.4% (active)
growth (SNB-75 CNS): 42.7% (inactive)
growth (SNB-19 CNS): 64% (inactive)
growth (U251 CNS): 6.55% (active)
growth (PC-3 prostate): 55.3% (inactive)
growth (UACC-62 melanoma): -73.9% (active)
growth (SK-MEL-28 melanoma): 58.1% (inactive)

Clc1ccc(CCC(Cn2ccnc2)Sc2c(Cl)cccc2Cl)cc1 (centres undefined)
growth (HT29 colon): 26.7% (inactive)
growth (SNB-75 CNS): 92.5% (inactive)
growth (SNB-19 CNS): 80.2% (inactive)
growth (U251 CNS): 57.2% (inactive)
growth (PC-3 prostate): 26.5% (inactive)
growth (UACC-62 melanoma): 55% (inactive)
growth (LOX IMVI melanoma): 40.5% (inactive)
growth (SK-MEL-28 melanoma): 102% (inactive)
growth (SK-MEL-2 melanoma): 72.8% (inactive)

CC[C@@H]1OC(=O)[C@H](C)[C@@H](O[C@H]2C[C@@](C)(OC)[C@@H](O)[C@H](C)O2)[C@H](C)[C@@H](O[C@@H]2O[C@H](C)C[C@H](N(C)C)[C@H]2O)[C@](C)(O)C[C@@H](C)[C@@H]2N[C@@H](COCCOC)O[C@H]([C@H]2C)[C@]1(C)O
growth (HT29 colon): 103% (inactive)
growth (SNB-75 CNS): 77.4% (inactive)
growth (SNB-19 CNS): 104% (inactive)
growth (U251 CNS): 96.6% (inactive)
growth (PC-3 prostate): 111% (inactive)
growth (UACC-62 melanoma): 109% (inactive)
growth (SK-MEL-28 melanoma): 109% (inactive)
growth (SK-MEL-2 melanoma): 121% (inactive)

CN(C)c1ccc2[nH]c3c(C(N)=O)cc(=O)c(=O)c=3oc2c1
growth (HT29 colon): 127% (inactive)
growth (SNB-75 CNS): 52.7% (inactive)
growth (SNB-19 CNS): 74.4% (inactive)
growth (U251 CNS): 35.4% (inactive)
growth (PC-3 prostate): 59.3% (inactive)
growth (UACC-62 melanoma): 62.6% (inactive)
growth (LOX IMVI melanoma): 8.85% (active)
growth (SK-MEL-28 melanoma): 85.8% (inactive)
growth (SK-MEL-2 melanoma): 85.4% (inactive)

CCc1ccc(CCN2C(=O)c3ccccc3C2=O)nc1
growth (HT29 colon): 109% (inactive)
growth (SNB-75 CNS): 99% (inactive)
growth (SNB-19 CNS): 91.7% (inactive)
growth (U251 CNS): 103% (inactive)
growth (SK-MEL-5 melanoma): 107% (inactive)
growth (UACC-62 melanoma): 98.6% (inactive)
growth (LOX IMVI melanoma): 101% (inactive)
growth (SK-MEL-28 melanoma): 118% (inactive)

CCCCc1nc(Cl)c(CO)n1Cc1ccc(-c2ccccc2-c2nn[nH]n2)cc1
growth (HT29 colon): 108% (inactive)
growth (SNB-75 CNS): 101% (inactive)
growth (SNB-19 CNS): 110% (inactive)
growth (U251 CNS): 97.9% (inactive)
growth (PC-3 prostate): 93.2% (inactive)
growth (UACC-62 melanoma): 102% (inactive)
growth (LOX IMVI melanoma): 100% (inactive)
growth (SK-MEL-28 melanoma): 114% (inactive)
growth (SK-MEL-2 melanoma): 125% (inactive)

CN(CCOc1ccc(CC2SC(=O)NC2=O)cc1)c1ccccn1 (centres undefined)
growth (HT29 colon): 117% (inactive)
growth (SNB-75 CNS): 96.3% (inactive)
growth (SNB-19 CNS): 105% (inactive)
growth (U251 CNS): 90.7% (inactive)
growth (PC-3 prostate): 105% (inactive)
growth (UACC-62 melanoma): 93.1% (inactive)
growth (LOX IMVI melanoma): 92.8% (inactive)
growth (SK-MEL-28 melanoma): 111% (inactive)
growth (SK-MEL-2 melanoma): 117% (inactive)

Cc1[nH]n(C(N)=S)c(=O)c1N=Nc1ccc(F)c(Cl)c1
growth (HT29 colon): 147% (inactive)
growth (SNB-75 CNS): 119% (inactive)
growth (SNB-19 CNS): 164% (inactive)
growth (U251 CNS): 108% (inactive)
growth (SK-MEL-5 melanoma): 95% (inactive)
growth (UACC-62 melanoma): 84.6% (inactive)
growth (LOX IMVI melanoma): 110% (inactive)
growth (SK-MEL-28 melanoma): 116% (inactive)

CCN1C2=C(SC(=S)C1=C1SC(C(=O)OC)=C(C(=O)OC)S1)SC(=Nc1ccc(OC)cc1)C2=O
growth (HT29 colon): -6.07% (active)
growth (SNB-75 CNS): -16.1% (active)
growth (SNB-19 CNS): 4.72% (active)
growth (U251 CNS): -32.5% (active)
growth (PC-3 prostate): 2.92% (active)
growth (UACC-62 melanoma): -76.8% (active)
growth (LOX IMVI melanoma): -72.1% (active)
growth (SK-MEL-28 melanoma): -55% (active)
growth (SK-MEL-2 melanoma): -5.85% (active)

CCOc1nc(-c2ccccc2)cc2c(O)c(C(=O)n3nc(C)cc3C)[nH]c(=O)c12
growth (HT29 colon): 104% (inactive)
growth (SNB-75 CNS): 94.4% (inactive)
growth (SNB-19 CNS): 102% (inactive)
growth (U251 CNS): 99.5% (inactive)
growth (PC-3 prostate): 101% (inactive)
growth (UACC-62 melanoma): 110% (inactive)
growth (SK-MEL-28 melanoma): 109% (inactive)

CSc1nnc(C2=CC(=O)c3ccccc3C2=O)n1-c1ccccc1
growth (HT29 colon): 110% (inactive)
growth (SNB-75 CNS): 74.8% (inactive)
growth (SNB-19 CNS): 91.5% (inactive)
growth (U251 CNS): 76.5% (inactive)
growth (PC-3 prostate): 86.7% (inactive)
growth (UACC-62 melanoma): 84.1% (inactive)
growth (SK-MEL-28 melanoma): 105% (inactive)

Cc1c(NCc2nnc3n(Cc4ccccc4)c(=O)c4c5c(sc4n23)CCCC5)c(=O)n(-c2ccccc2)n1C
growth (HT29 colon): 77.2% (inactive)
growth (SNB-75 CNS): 98% (inactive)
growth (SNB-19 CNS): 79.9% (inactive)
growth (U251 CNS): 97.6% (inactive)
growth (SK-MEL-5 melanoma): 81% (inactive)
growth (UACC-62 melanoma): 80% (inactive)
growth (LOX IMVI melanoma): 91.6% (inactive)
growth (SK-MEL-28 melanoma): 103% (inactive)
growth (SK-MEL-2 melanoma): 97.1% (inactive)
